# Screening data deposited in PubChem BioAssay by National Center for Advancing Translational Sciences (NCATS).
# In the library only some 1.7% were active in any assay of this set; here they are far more common.
# miR-21 reporter: qHTS Assay for Modulators of miRNAs and/orActivators of miR-21. HeLa miR-21 FLuc reporter, luciferase, 48 h. Potency, µM (titrated, usually from 38.3 µM), for inactives: top-dose activity change, positive = activation, hits mostly activators. 340,000 tested, under 10 active. AID 2288, 2010;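 further: % of control where 0% means no effect; miR-21 action dims this reporter so a rising signal means less miR-21 action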
#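 HeLa cells endogenously expressing miR-21, stably carrying CMV-driven firefly luciferase with a downstream miR-21 binding site, 2000 cells/well. Titrations up to approximately 40 uM, 48 hours; luciferase luminescence read.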
# PTHR1 agonist: qHTS for PTHR1 Agonists: Primary Screen. Parathyroid hormone/parathyroid hormone-related peptide receptor (Homo sapiens), Q03431. HEK293 GP2 PTHR1 cells, GloSensor cAMP luminescence, 1 h. Potency, µM (series often up to 115 µM), inactives show top-dose activation, actives largely listed as activators. 410,000 compounds, 0.075% hits. AID 743266, 2014; further: potency means the concentration at half of the fitted maximal effect; nearly all actives have a fitted effect of over 55% in size
#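 HEK-293-derived GP2 cells expressing PTHR1 and a GloSensor cAMP reporter, 3,000/well, plated overnight, given luciferin plus IBMX (each 0.5 mM as added) for 1 h at 37 °C, then compound for 1 h at 37 °C. Luminescence was read after 15 min at room temperature.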
# Pin1 inh: qHTS Assay to Find Inhibitors of Pin1; Peptidyl-prolyl cis-trans isomerase NIMA-interacting 1 (Homo sapiens), Q13526; Pin1 FP peptide displacement, HiFluor488, 10 min; Potency, µM (doses to about 115 µM), for the others: top-dose activity, negative = inhibition, usual class: inhibitors; 390,000 compounds, 0.009% hits; AID 504891, 2011; active means well fitted inhibition curve with a large enough effect in the polarisation, with a control signal flat, not every such curve was filed as active; inconclusive means small, poorly fitted or top-dose-only effect, or effect the other way, or a change in a side signal; inactive means no such curve, though single readings can be large or run the other way; the % refers to the polarisation; further: potency means the concentration at half of the fitted maximal effect; on the % scale 0 is the no-effect control and ±100 the full control effect
# GLP-1R agonist: qHTS of GLP-1 Receptor Agonists; Glucagon-like peptide 1 receptor (Homo sapiens), P43220; HEK293 GLP-1R CRE-luciferase, luminescence, 4-6 h; cells express a hypersensitive GLP-1R form; Potency, µM (top dose mostly 45.6 µM), for the others: at the highest dose activation, hits mostly activators; 380,000 compounds, 0.007% hits; AID 624172, 2012; further: potency means the concentration at half of the fitted maximal effect; % of control where 0% means no effect
# Target sequence (P43220 whole entry, looked up): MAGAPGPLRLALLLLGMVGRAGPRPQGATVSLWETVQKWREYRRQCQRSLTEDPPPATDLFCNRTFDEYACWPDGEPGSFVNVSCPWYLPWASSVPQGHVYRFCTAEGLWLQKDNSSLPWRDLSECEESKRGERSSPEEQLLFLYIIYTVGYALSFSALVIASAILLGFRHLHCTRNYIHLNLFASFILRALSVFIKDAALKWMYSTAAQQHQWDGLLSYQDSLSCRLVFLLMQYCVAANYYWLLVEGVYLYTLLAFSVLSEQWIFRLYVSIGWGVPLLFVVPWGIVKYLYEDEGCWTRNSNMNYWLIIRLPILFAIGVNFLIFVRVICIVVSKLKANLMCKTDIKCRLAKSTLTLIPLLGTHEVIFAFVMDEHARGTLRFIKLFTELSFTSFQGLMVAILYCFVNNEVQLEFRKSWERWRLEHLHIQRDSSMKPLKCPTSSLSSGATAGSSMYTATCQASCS
# HEK293 tox: qHTS of GLP-1 Receptor Inverse Agonists: Cytotox Screen. Potency, µM (doses to about 38.3 µM), inactives show at the top dose activity change, negative = inhibition, hits mostly inhibitors. 410,000 compounds, 0.13% hits. HEK293 cAMP-luciferase reporter cells, luminescence, 24 h;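 further: loss of luciferase light is scored as toxicity; potency means the concentration at half of the fitted maximal effect; on the % scale 0 is the no-effect control and ±100 the full control effect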
#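 Compound-treated cells are incubated 24 hr at 37 deg C under 5% CO2 after a 12 hour attachment period, then luciferase detection reagent is added and luminescence is measured following 12 min at room temperature; lowered signal indicates toxicity.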
# GLP1R inv ag: qHTS of GLP-1 Receptor Inverse Agonists (Inhibition Mode); HEK293 GLP-1R CRE-luciferase, luminescence, 24 h; GLP-1R form is constitutively active; Potency, µM (series often up to 38.3 µM), for the others: top-dose activity change, negative = inhibition, most hits filed as inhibitors; 410,000 compounds, 1.6% hits; further: potency means the concentration at half of the fitted maximal effect; on the % scale 0 is the no-effect control and ±100 the full control effect; nearly all actives have a fitted effect of over 55% in size
#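 Seeding at 200 cells/uL, 12 h culture, 24 hr compound treatment, then luciferase reagent and a luminescence read; cells are HEK293 stably expressing a constitutively active GLP-1R plus cAMP-responsive luciferase.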
# An asterisk follows results filed as active; i = inactive; ? = inconclusive; . = no result shown; [ ] = remark or other dose. Unless noted, the call rests on the fitted dose curve; in most records, active means well fitted curve in the direction sought with a large enough effect; inconclusive means small, poorly fitted or top-dose-only effect, or another doubt; inactive means no such curve, though single readings can be large; an effect the other way counts as inactive or inconclusive.
SMILES,miR-21 reporter,PTHR1 agonist,Pin1 inh,GLP-1R agonist,HEK293 tox,GLP1R inv ag
Cc1ccc(Nc2nc(N)c3ccccc3n2)cc1C,26%,-42%,5%,-1%,3%,7.1µM*
Cc1ccc(O)c(-c2cc(-c3ccccc3C)[nH]n2)c1,0%,-18%,-14%,0%,?,5.6µM*
Cc1cc(C(=O)Nc2ccc3c(c2)OCO3)no1,-4%,i,0%,-2%,1%,?
O=C1C(Cc2ccccc2)NC(=S)N1Cc1ccccc1 (stereo not given),-2%,-6%,1%,3%,4%,?
CCOC(=O)c1cc(-c2ccc(F)cc2)n(CCC(=O)NCc2ccccc2OC)c1C,2%,i,17%,.,7%,?
COC(=O)c1ccc(N)cc1O,-3%,-15%,2%,4%,73%,11%
COc1ccc(NC(=O)CC2C(=O)N(c3cccc(OC)c3)C(=O)N2CCC2=CCCCC2)cc1 (stereo not given),27%,i,4%,.,-12%,?
COc1ccc(-c2cc(-c3cc(C)ccc3O)[nH]n2)cc1,-60%,-5%,-4%,15%,?,10µM*
Cc1ccc2[nH]cc(C(c3ccccc3)c3ccc(Cl)s3)c2c1 (stereo not given),?,-25%,6%,.,-17%,10µM*
CCCc1ccc(-c2cc(C(=O)NCCc3ccc(S(N)(=O)=O)cc3)c3ccccc3n2)cc1,-22%,i,-2%,1%,-15%,-3%
Cc1ccc(C)c(SC2=NS(=O)(=O)c3ccccc32)c1,.,.,-7%,.,.,.
O=C1NN(c2cccc(Br)c2)C(=O)/C1=C\c1ccc(O)cc1,-2%,-29%,.,-2%,?,10µM*
Cc1ccn2c(Nc3c(C)cccc3C)c(-c3ccc(Cl)s3)nc2c1,13%,-3%,53%,.,1%,?
Cc1cc2ncn(-c3ncnc4sc5c(c34)CCCC5)c2cc1C,-10%,-14%,-3%,16%,6%,-44%
CCCC(=O)O[C@]1(C(=O)COC(C)=O)CC[C@H]2C3C[C@H](F)C4=CC(=O)C=CC4(C)[C@@]3(F)[C@@H](O)CC21C (stereo not given in full),.,.,.,-1%,.,.
O=C1CSC(=Nc2ccc(Cl)cc2)N1Cc1ccco1,-12%,-22%,4%,14%,17%,8.9µM*
CC(C)=C[C@H]1C[C@H](C)[C@H]2CC[C@H](C)c3c(O[C@@H]4OC[C@@H](O)[C@H](O)C4O)c(O)c(C)c1c32 (stereo not given in full),.,-17%,?,1%,-25%,10µM*
CCOC(=O)[C@H](CCc1ccccc1)NC(C)C(=O)N1CC2(CC1C(=O)O)SCCS2 (stereo not given in full),.,.,.,-4%,.,.
CC(=O)O[C@H](C)OC(=O)[C@@H](C)c1ccc(-c2ccccc2)c(F)c1,.,.,.,-1%,.,.
O=C(N/N=C/c1ccc[nH]1)c1sc2ccccc2c1Cl,-3%,i,11%,2%,?,10µM*
Cc1cc(C)c(S(=O)(=O)Nc2ccc3c4c(cccc24)CC3)c(C)c1,25%,-36%,?,5%,-33%,4.5µM*
CN(C)Cc1cc(C(C)(C)c2ccccc2)ccc1O,.,i,-8%,-2%,-8%,10µM*
CCCN1CNc2c(c(=O)[nH]c(=S)n2CCc2cc(C)ccc2C)C1,.,.,0%,.,.,.
c1ccc2nc(N3CCCC3)c(N3CCCCC3)nc2c1,.,-30%,0%,13%,9%,11µM*
Cc1cc(Br)ccc1NC(=O)CSc1c2c(nc3ccccc13)CCC2,14%,-89%,19%,.,-13%,?
COc1ccccc1N1CCN(C(=O)Cn2cnc3onc(-c4ccc(F)cc4)c3c2=O)CC1,-2%,i,-2%,7%,0%,-29%
